Compound activity from PubChem BioAssay.
Pf Dd2 growth – inhibitors of Plasmodium falciparum Dd2 growth | P. falciparum Dd2 growth, SYBR Green, 72 h; stronger effect = lower value | 94,000 compounds, 2.3% hits | activity change, % at 10 µM; in the data active = activity change below about -80%; inconclusive = no clear call, values can overlap the other calls
C diff growth – C. difficile growth inhibition. Clostridium difficile clinical isolate growth, OD600, 24 h; stronger effect = lower value. growth activity, negative = inhibition, % at 16 µg/mL (by protocol). 86,000 compounds, 0.25% hits;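 active = mean growth activity at or below -80% and every replicate also at or below -80%; inconclusive = mean at or below -80% but some replicate above -80%; inactive = mean growth activity above -80%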
T cruzi growth-1 – inhibitors of T. cruzi proliferation; T. cruzi beta-gal in NIH3T3, GalScreen luminescence, 90 h; AID 624255; 77,000 compounds, 5.9% hits; inhibition, % at 8.34 µM;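 active = mean inhibition above about 93%, with at least 55% of replicates each passing it, limit read from the data, passing the limit was not always enough; inconclusive = only one of those two conditions holds; inactive = neither condition holds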
T cruzi growth-2 – inhibitors of T. cruzi proliferation. inhibition, % at 8.35 µM. T. cruzi beta-gal in NIH3T3, GalScreen luminescence, 90 h. shares compounds with T cruzi growth-1. 5,600 compounds, 72% hits;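 active = mean replicate inhibition above about 95% and at least 55% of replicates individually reaching it, limit read from the data; inconclusive = only one of the two criteria is met; inactive = neither criterion is met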
T cruzi growth-3 – Trypanosoma cruzi proliferation inhibition; T. cruzi beta-gal in NIH3T3, GalScreen luminescence, 90 h; shares compounds with T cruzi growth-1; inhibition, % at 2.09 µM; 5,600 compounds, 21% hits; AID 651740;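 active = mean inhibition above about 95%, with at least 55% of replicates also reaching it, limit read from the data; inconclusive = meets just one of the two conditions; inactive = meets neither condition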
3T3 cytotox – kills mouse NIH/3T3 fibroblasts. shares compounds with T cruzi growth-1. NIH/3T3 viability, CellTiter-Glo ATP luminescence, 90 h. cytotoxicity (signal decrease), % at 8.35 µM. 5,600 compounds, 14% hits. AID 651742;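 active = mean signal decrease across replicates above about 35% based on untreated-well scatter, with enough replicates individually passing, limit read from the data; inconclusive = no rule stated though some were filed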
NIH3T3 tox 2 – kills mouse NIH/3T3 fibroblasts. shares compounds with T cruzi growth-1. NIH/3T3 viability, CellTiter-Glo ATP luminescence, 90 h. inhibition, % at 24.9 µM. 5,600 compounds, 56% hits;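 active = mean loss of cell viability signal at or above a set limit, and enough replicates individually reaching it; inconclusive = meets only the mean limit or only the replicate share; inactive = meets neither condition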
Numbers stand for hits; . = inactive; ? = inconclusive; / = no result shown. Rows were chosen to be rich in hits. Some 6.7% of all compounds tested hit in one or more screens of this group.

SMILES	Pf Dd2 growth	C diff growth	T cruzi growth-1	T cruzi growth-2	T cruzi growth-3	3T3 cytotox	NIH3T3 tox 2
CC(C)NC(=O)N(C)C[C@H]1Oc2cc(-c3ccncc3)ccc2S(=O)(=O)N([C@H](C)CO)C[C@@H]1C	.	.	107	.	.	.	.
COc1ccc(S(=O)(=O)N(C)C[C@@H]2Oc3ccc(NC(=O)Cc4cn(C)c5ccccc45)cc3C(=O)N([C@@H](C)CO)C[C@H]2C)cc1	.	.	.	/	/	/	/
CCCC#Cc1ccc2c(c1)O[C@@H](CN(C)C(=O)C1CCCCC1)[C@@H](C)CN([C@H](C)CO)S2(=O)=O	.	.	.	/	/	/	/
CO[C@@H]1CN(C)C(=O)c2ccc(NC(=O)c3nc4ccccc4s3)cc2OC[C@@H](C)N(Cc2cccnc2)C[C@@H]1C	.	.	102.4	108.5	?	.	42.5
CCCN1[C@H](C(=O)N[C@@H](C)c2ccccc2)[C@@H](CO)[C@@H]2Cn3c(ccc(-c4ccccc4)c3=O)[C@@H]21	.	.	?	104	.	.	52
O=C(C[C@@H]1C[C@H]2c3cc(NC(=O)CC4CC4)ccc3O[C@H]2[C@@H](CO)O1)NCCc1ccccc1	.	.	.	/	/	/	/
O=C(c1ccc(F)cc1)N1CCCCN2[C@H](CO)[C@H](c3ccc(C#CC4(O)CCCC4)cc3)[C@H]2C1	.	.	106	.	.	.	.
C[C@@H]1CN([C@H](C)CO)C(=O)c2cccc(NS(=O)(=O)c3cccs3)c2O[C@@H]1CN(C)S(=O)(=O)c1ccc(F)cc1	.	.	.	/	/	/	/
O=C(Nc1ccc(F)cc1)N1CCCCN2[C@H](CO)[C@@H](c3ccc(-c4ccccc4F)cc3)[C@H]2C1	.	.	104	97	?	58	105
CO[C@H]1CN(C)C(=O)c2ccc(NC(=O)c3nc4ccccc4s3)cc2OC[C@H](C)N(Cc2cccnc2)C[C@H]1C	.	.	.	/	/	/	/
COCC(=O)N(C)C[C@H]1Oc2cc(C#CCC(C)C)ccc2S(=O)(=O)N([C@@H](C)CO)C[C@H]1C	.	.	.	/	/	/	/
O=C(Nc1ccc(Cl)c(Cl)c1)N[C@H]1CC[C@@H](CCNC(=O)c2ccc(F)cc2)O[C@@H]1CO	.	/	.	/	/	/	/
COCC(=O)N(C)C[C@H]1Oc2cc(-c3ccc(C)cc3)ccc2S(=O)(=O)N([C@@H](C)CO)C[C@@H]1C	/	.	.	/	/	/	/
COc1cccc(-c2ccc3c(c2)[C@H]2[C@H](CCN2S(=O)(=O)c2ccccc2F)[C@H](CO)N3C)c1	.	.	.	/	/	/	/
Cc1noc(C)c1S(=O)(=O)N(C)C[C@@H]1OCCCC[C@H](C)Oc2ccc(NC(=O)Nc3ccc(C(F)(F)F)cc3)cc2C(=O)N([C@H](C)CO)C[C@@H]1C	.	.	104	105	113	.	.
COc1ccc(CN(C)C[C@@H]2OCCCC[C@H](C)Oc3ccc(NC(=O)Nc4cccc5ccccc45)cc3C(=O)N([C@@H](C)CO)C[C@@H]2C)cc1	?	.	?	103	96	.	103
OC[C@@H]1[C@H](c2ccc(/C=C/c3ccccc3)cc2)[C@@H]2CN(Cc3cccnc3)CCCCN12	.	.	105.4	110.7	.	41.1	103.3
O=C(Nc1ccc(F)cc1)N1CCCCN2[C@H](C1)[C@H](c1ccc(C#Cc3ccccc3)cc1)[C@@H]2CO	-89	.	123	102	.	.	76
N#C[C@H]1[C@H](c2ccc(C#Cc3ccccc3F)cc2)[C@@H](CO)N1C(=O)c1cccnc1	.	.	?	105	.	.	.
Cc1noc(C)c1S(=O)(=O)Nc1ccc2c(c1)C(=O)N([C@H](C)CO)C[C@@H](C)[C@@H](CN(C)C(=O)Nc1ccc(F)cc1)O2	.	/	.	/	/	/	/
COc1ccccc1-c1cnc2c(c1)C(=O)N([C@H](C)CO)C[C@@H](C)[C@H](CN(C)Cc1cccc(F)c1)O2	.	.	.	/	/	/	/
CN1c2ccc(-c3ccc(C#N)cc3)cc2[C@@H]2[C@@H](CCN2C(=O)CC2CC2)[C@H]1CO	.	.	104	106	.	.	41
CCCNC(=O)N1[C@H](C#N)[C@@H](c2ccccc2-c2ccc(C)cc2)[C@@H]1CO	.	.	/	/	/	/	/
C[C@@H]1CN([C@@H](C)CO)C(=O)c2cc(NS(=O)(=O)c3ccc(Cl)cc3)ccc2O[C@@H](C)CCCCO[C@@H]1CN(C)Cc1ccc(C(=O)O)cc1	.	.	.	/	/	/	/
C[C@@H]1CCCCO[C@@H](CN(C)C(=O)NC2CCCCC2)[C@@H](C)CN([C@H](C)CO)C(=O)c2cc(NC(=O)Nc3ccc(F)cc3)ccc2O1	.	.	.	/	/	/	/
SMILES	Pf Dd2 growth	C diff growth	T cruzi growth-1	T cruzi growth-2	T cruzi growth-3	3T3 cytotox	NIH3T3 tox 2
O=C(C[C@@H]1C[C@H]2c3cc(NC(=O)C4CCOCC4)ccc3O[C@H]2[C@@H](CO)O1)NCc1cccc(F)c1	.	.	.	/	/	/	/
CO[C@H]1CN(C)C(=O)c2cc(NS(C)(=O)=O)ccc2OC[C@@H](C)N(C(=O)CC2CC2)C[C@@H]1C	.	.	.	/	/	/	/
COc1ccc(NC(=O)Nc2ccc3c(c2)[C@H]2C[C@H](CC(=O)NCCc4ccccc4)O[C@H](CO)[C@H]2O3)cc1	.	.	149	109	.	.	.
Cc1ccc(S(=O)(=O)N(C)C[C@H]2Oc3ccc(NC(=O)CCCN(C)C)cc3C(=O)N([C@@H](C)CO)C[C@H]2C)cc1	.	.	.	/	/	/	/
COc1ccc2c3c(n(C)c2c1)[C@@H](CO)N(C(=O)Nc1ccc(F)cc1)CC31CCN(C(=O)c2ccc3c(c2)OCO3)CC1	.	.	/	/	/	/	/
C[C@H](CO)N1C[C@H](C)[C@@H](CN(C)Cc2ccc3c(c2)OCO3)OCCCC[C@H](C)Oc2ccc(NC(=O)Nc3ccc4c(c3)OCO4)cc2C1=O	.	/	.	/	/	/	/
CNC[C@H]1Oc2cc(C#Cc3ccccc3OC)ccc2S(=O)(=O)N([C@H](C)CO)C[C@@H]1C	/	.	101	107	.	.	104
O=S(=O)(c1ccccc1)N1CCCCN2[C@@H](CO)[C@@H](c3ccc(C#Cc4cccnc4)cc3)[C@@H]2C1	.	.	113	112	107	.	91
C[C@H](O)C#Cc1ccc2c(c1)O[C@@H](CN(C)CC1CCOCC1)[C@@H](C)CN([C@H](C)CO)S2(=O)=O	.	.	.	/	/	/	/
CO[C@@H]1CN(C)C(=O)c2ccc(NC(=O)c3ccc(-c4ccccc4)cc3)cc2OC[C@H](C)NC[C@@H]1C	?	/	.	/	/	/	/
C[C@@H]1CCCCO[C@H](CN(C)C(=O)C2CCCCC2)[C@H](C)CN([C@@H](C)CO)C(=O)c2cc(N(C)C)ccc2O1	.	.	110	.	.	.	.
COc1cccc(C#Cc2ccc([C@@H]3[C@H](C#N)N(C(=O)C4CCC4)[C@H]3CO)cc2)c1	.	.	.	/	/	/	/
O=C(C1CCCC1)N1CCCCN2[C@H](CO)[C@@H](c3ccc(C#CC4CC4)cc3)[C@@H]2C1	.	.	113	99	.	.	.
